This passage reports activity change (PNC), negative = inhibition results from PubChem BioAssay AID2417 (National Center for Advancing Translational Sciences (NCATS), 2010).

The structures appear in SMILES notation. Among all 140,000 compounds or so, about 4,300 (3.1%) were called active. About 21% were inconclusive and are not listed.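 How the source made its calls: active means readout at or below -70, meaning at least 70% loss of cells showing the perinucleolar compartment, a nuclear body marking cancer cells; inconclusive means readout between -30 and a set limit; inactive means the rest.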 Many of the other results were omitted from the sample, so actives are more common in it than they were.

The assay can be described thus: High Content Assay for Compounds that inhibit the Assembly of the Perinucleolar Compartment.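 Further: plate controls were DMSO wells for no effect and camptothecin positive control wells for full effect.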 Conditions: PC3M PTB-GFP, PNC prevalence imaging, 16 h; at 10 µM; active compounds read low. The gist of the method: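 Read-out is percentage of cells bearing a perinucleolar compartment, from automated 20x imaging of fixed, Hoechst-stained PC3M PTB-GFP cells. Cells were seeded 4 h, then exposed 16 h to compound (23 nl of library stock) in duplicate plates.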
For the compound `COCCn1c(=O)[nH]c(=O)c2cc(C(=O)c3cc(OC)ccc3O)cnc21`, the activity change (PNC), negative = inhibition is -8.95% (inactive).
Then `CC(O)c1nc2ccccc2n1Cc1ccc([N+](=O)[O-])cc1` (centres undefined), with 9.78% (inactive); and `COc1ccc(/C=C/C(=O)NC(=S)NN2CCCCC2c2cccnc2)cc1` (centres undefined), with -29.3% (inactive); and `O=C(CSc1nc(-c2ccccc2)cs1)Nc1cccc([N+](=O)[O-])c1`, with 126% (inactive).
For `O=C(CSc1nnc(Nc2ccccc2)s1)Nc1cccnc1Cl`, the activity change (PNC), negative = inhibition was -10.3% (inactive).
For the compound `CCOC(=O)c1c(NC(=O)c2ccc(N3CCOCC3)c([N+](=O)[O-])c2)sc(C)c1C`, the activity change (PNC), negative = inhibition was 28.7% (inactive).
On to `CC(C)(C)CC(C)(C)NCC(O)COCCOc1ccc(Br)cc1` (centres undefined), for which the activity change (PNC), negative = inhibition was 6.23% (inactive).
Then `Cc1cnc(NC(=O)CSc2nnc(-c3ccccc3)n2Cc2ccccc2)s1`, with -8.74% (inactive); and `O=C(NC1CCN(Cc2ccccc2)CC1)c1c(F)cccc1F`, with -1.56% (inactive).
Turning to `Cc1csc(=Nc2ccccc2)n1CCO`, the activity change (PNC), negative = inhibition is -25.4% (inactive).
Turning to `CCc1nnc(NC(=O)C2CCCN2S(=O)(=O)c2ccccc2)s1` (centres undefined), the activity change (PNC), negative = inhibition was 0.753% (inactive).
For the compound `CCOc1ccc(NCCC(=O)c2ccc3c(c2)OCO3)cc1`, the activity change (PNC), negative = inhibition is 23% (inactive).
Then `COc1ccc(Cc2nnc(N/N=C/c3ccccc3O)[nH]c2=O)cc1OC`, with -84.6% (active); and `COc1cccc(NC(=O)CC(c2ccc(OC(C)C)cc2)c2ccccc2OC)c1` (centres undefined), with 21% (inactive).
On to `CC(=O)Nc1ccc(/C(C)=N/NC(=O)CN(c2ccccc2Br)S(C)(=O)=O)cc1`, for which the activity change (PNC), negative = inhibition was -2.45% (inactive).
On to `CC(c1ccccn1)N(CCN(C)C)C(=S)Nc1ccccc1F` (centres undefined), for which the activity change (PNC), negative = inhibition was -111% (active).
In the case of `CCOC(=O)NN1C(=O)c2ccccc2NC1c1cccc(O)c1` (centres undefined), the activity change (PNC), negative = inhibition is -6.12% (inactive).
For `NNC(=O)c1ccc(Cl)cc1Cl`, the activity change (PNC), negative = inhibition was 5.71% (inactive).
The figure for `Cc1ccc(NC(=O)CN2CCC3(O)CCCCC3C2c2ccc3c(c2)OCO3)c(C)c1` (centres undefined) is -90% (active).
For `CCCCC(=O)N/N=C(\C)CC(=O)Nc1cc(Cl)ccc1OC`, the activity change (PNC), negative = inhibition was 41.6% (inactive).
Take `COC(=O)c1ccc2c(c1)S(=O)(=O)NC(=NCCCN1CCOCC1)S2`: the activity change (PNC), negative = inhibition is -119% (active).
Then `C/C(CC(=O)Nc1cccc(F)c1)=N\NC(=O)C(=O)NC1CCCCC1`, with 0.469% (inactive); and `COc1ccc(C(=O)NNC(=S)NC(=O)c2ccccc2[N+](=O)[O-])cc1`, with -4% (inactive); and `O=C(CN1CCOCC1)N1CCCc2c1c(=O)oc1ccc(OCc3ccccc3)cc21`, with -90.3% (active).
Turning to `CC(=O)N/C(=C/c1ccc(OC(F)F)cc1)C(=O)O`, the activity change (PNC), negative = inhibition was -25.2% (inactive).
For `Cc1ccc(C(C[N+](=O)[O-])c2c(C)cc3ccccn23)cc1` (centres undefined), the activity change (PNC), negative = inhibition is -2.04% (inactive).
Take `COC(=O)C1=CN(C)C=C(C(=O)OC)C1c1ccc(Cl)cc1Cl`: the activity change (PNC), negative = inhibition is -80.4% (active).
With `O=S(=O)(NCCSc1ccccn1)c1ccc(Cl)cc1`, the activity change (PNC), negative = inhibition was 47.1% (inactive).
With `COc1ccc(S(=O)(=O)N2CCCCC2)cc1Br`, the activity change (PNC), negative = inhibition is -11% (inactive).
Regarding `CCOc1ccc(C(=O)NC2CCN(C(=O)Nc3ccccc3OC)CC2)cc1`, the activity change (PNC), negative = inhibition was 37.5% (inactive).
The figure for `COc1cc(NC(=O)c2cc([N+](=O)[O-])ccc2Br)ccc1NC(=O)c1ccco1` is 38.2% (inactive).
In the case of `CCOC(=O)c1c(C)[nH]c(C(=O)NCc2ccccc2OC)c1C`, the activity change (PNC), negative = inhibition is 4.85% (inactive).
In the case of `CN(CC(=O)NCCc1ccccc1)S(=O)(=O)c1cnc[nH]1`, the activity change (PNC), negative = inhibition was -5.8% (inactive).
On to `COCCn1c(=S)[nH]c2cc(C(=O)NCCc3ccc(OC)c(OC)c3)ccc2c1=O`, for which the activity change (PNC), negative = inhibition was 26.1% (inactive).
Turning to `Cc1ccc(-n2nc3cc(C)c(NC(=O)c4cccnc4)cc3n2)cc1`, the activity change (PNC), negative = inhibition is 22.4% (inactive).
For `COC(=O)c1ccc(CSc2ccc3nnc(-c4ccccc4)n3n2)o1`, the activity change (PNC), negative = inhibition is -97.8% (active).
Then `Cc1ccc(O)c(-c2cc(C(=O)NCc3ccccc3)[nH]n2)c1`, with -13.6% (inactive).
The figure for `Cc1cc(Cl)c(S(=O)(=O)N(C)C)cc1OCC(N)=O` is -29.4% (inactive); for `CCCCN(Cc1ccccc1)C(=O)C1CCN(Cc2sccc2C)CC1` it is 30.3% (inactive); for `Cc1c(NC(=O)Nc2ccccc2Cl)sc(=S)n1C` it is -119% (active).
Then `COc1ccc(NC(=O)c2c(SC)nsc2SC)cc1`, with -6.12% (inactive).
On to `CC(C)(C)c1cc(CN2CCN(CCC#N)CC2)cc(C(C)(C)C)c1O`, for which the activity change (PNC), negative = inhibition was -122% (active).
On to `CC1=C(C(=O)Nc2cc(C)ccn2)C(c2cnn(C)c2)C2=C(CC(c3ccccc3)CC2=O)N1` (centres undefined), for which the activity change (PNC), negative = inhibition is 20.8% (inactive).
The figure for `COc1cccc2c(O)cc(=O)n(C)c12` is 3.35% (inactive); for `CCOC(=O)CNC(=O)CSc1nnnn1-c1cc(C)ccc1C` it is -8.66% (inactive).
For the compound `CN1/C(=C\C(=O)c2cccnc2Cl)C(C)(C)c2ccccc21`, the activity change (PNC), negative = inhibition was 78% (inactive).
Consider `CC1CCN(S(=O)(=O)c2ccc(S(=O)(=O)NCc3ccco3)cc2)CC1`, for which the activity change (PNC), negative = inhibition is -100% (active).
The figure for `O=C(Nc1nncs1)c1cccc(S(=O)(=O)N2CCCCC2)c1` is -22% (inactive); for `Cc1cc(C(=O)COc2ccccc2[N+](=O)[O-])c(C)n1-c1cccc(S(=O)(=O)N2CCOCC2)c1` it is 101% (inactive); for `Cc1cc(=O)n2nc(N3CCCC(C(=O)NCCC4=CCCCC4)C3)sc2n1` (centres undefined) it is 6.76% (inactive).
With `COC(=O)c1ccc(NC(=O)CSc2nnc(-c3ccncc3)n2C)cc1`, the activity change (PNC), negative = inhibition is -12.9% (inactive).
The figure for `Oc1ccc(Br)cc1C=Nc1ccc2[nH]ncc2c1` is 18.8% (inactive); for `CCS(=O)(=O)Nc1cccc(-c2cc(-c3ccccc3)c3cc(C)ccc3n2)c1` it is 81.5% (inactive); for `O=C(O)c1ccc(/C=N/NC(=O)c2ccc(Br)cc2)cc1` it is -18.4% (inactive).
In the case of `CCc1ccc(NC(=O)CSc2nc3ccccc3c(=O)n2CCN2CCOCC2)cc1`, the activity change (PNC), negative = inhibition was -23.7% (inactive).
On to `O=C(O)CC(c1ccccc1)n1cnnn1` (centres undefined), for which the activity change (PNC), negative = inhibition was 2.72% (inactive).
Regarding `CCC1CCCCN1C(=S)Nc1ccc(C(C)=O)cc1` (centres undefined), the activity change (PNC), negative = inhibition was 83.7% (inactive).
The figure for `O=C(/C=C/NCc1ccc(F)cc1)c1ccccc1` is -6.98% (inactive); for `COc1ccc(N2CCN(C3CC(=O)N(c4ccc5c(c4)OCCO5)C3=O)CC2)cc1` (centres undefined) it is -84.9% (active); for `COc1ccccc1Nc1nc(N)nc(CN(C)C2CCCCC2)n1` it is -29.7% (inactive).
As to `CC(C)(C)c1ccc(NC(=O)COC(=O)CCc2nc3ccccc3c(=O)[nH]2)cc1`, the activity change (PNC), negative = inhibition was -24.2% (inactive).
The figure for `CCCCNS(=O)(=O)c1ccc2nc(SCC(=O)Nc3cc(C)cc(C)c3)[nH]c2c1` is 35.2% (inactive); for `CNC(=S)N1CCN(c2ccccn2)CC1` it is -10.5% (inactive); for `COC(=O)C1=C(C)N(c2ccc(Br)cc2)C(=O)/C1=C\c1ccco1` it is -80.8% (active).
Consider `COc1cc(/C=C/C(=O)OCC(=O)Nc2cccc(Oc3ccccc3)c2)ccc1O`, for which the activity change (PNC), negative = inhibition is -28.3% (inactive).
Take `Cc1cc(C(=O)COC(=O)CNC(=O)c2ccc(F)cc2)c(C)n1Cc1ccco1`: the activity change (PNC), negative = inhibition was 8.75% (inactive).
As to `O=C(Oc1ccc([N+](=O)[O-])cc1)c1ccc2ccccc2n1`, the activity change (PNC), negative = inhibition is -25.3% (inactive).
Consider `O=C(/C=C/c1ccc([N+](=O)[O-])cc1)NCCSCc1ccco1`, for which the activity change (PNC), negative = inhibition is 85.9% (inactive).
Then `O=C(CNC(=O)Cc1ccccc1)NCC(=O)OCC(=O)c1ccccc1Cl`, with 90.5% (inactive); and `Cc1ccc(C(=O)C(=S)N2CCOCC2)cc1`, with -3.45% (inactive); and `Cc1cc(OCCN2CCCC2)ccc1C(C)C`, with -100% (active).
As to `Cc1cc(Cl)ccc1NC(=S)NCCCN1CCCC1=O`, the activity change (PNC), negative = inhibition is 13% (inactive).
In the case of `CCC(C)NC(=O)c1ccc(N2CCC3(CC2)OCCO3)c([N+](=O)[O-])c1` (centres undefined), the activity change (PNC), negative = inhibition is 36.6% (inactive).
In the case of `N#Cc1ccsc1NC(=O)CN1CCCCC1`, the activity change (PNC), negative = inhibition is 8.2% (inactive).
With `N/C(=N\OC(=O)N1c2ccccc2Sc2ccccc21)c1ccc(Br)cc1`, the activity change (PNC), negative = inhibition is -113% (active).
With `COc1ccc2nc(NC(=O)[C@@H]3CCCN3C(=O)c3cccs3)sc2c1`, the activity change (PNC), negative = inhibition is 34.3% (inactive).
Consider `Cc1cc(C(=O)N/N=C/c2cc([N+](=O)[O-])cc(C)c2O)n[nH]1`, for which the activity change (PNC), negative = inhibition is -128% (active).
As to `CC(C)(C)NCCCOc1ccc(Cl)cc1C(C)(C)C`, the activity change (PNC), negative = inhibition was -102% (active).
The figure for `COc1ccc(Cl)cc1NC(=O)CNc1ccccc1F` is -22.5% (inactive); for `COc1cccc(/C=N\NC(=O)C2=NNC(=O)C2C)c1O` (centres undefined) it is -8.21% (inactive); for `COc1ccc2c(-c3ccccc3)cc(SCC(=O)N(C)C3CCS(=O)(=O)C3)nc2c1` (centres undefined) it is 46.3% (inactive).
Consider `CCc1ccc(NC(=O)C(C)OC(=O)/C=C/c2cccc([N+](=O)[O-])c2)cc1` (centres undefined), for which the activity change (PNC), negative = inhibition is 10.2% (inactive).
For the compound `C/C(=N/NC(=O)c1ccc(Br)o1)c1ccc(C)o1`, the activity change (PNC), negative = inhibition is -24.9% (inactive).
The figure for `Cc1ccc(C)c(NC(=O)CCC(=O)NNC(=O)c2cccs2)c1` is 30.9% (inactive).
On to `CC(=O)Nc1cccc(/C(C)=N/NC(=O)c2ccccc2Cl)c1`, for which the activity change (PNC), negative = inhibition is 5.62% (inactive).
Then `C=C(C)CNC(=S)/N=c1\scc(C)n1CC`, with -100% (active); and `CCOc1ccc(NC(=S)N2CCC(N(C)CC3CCCO3)CC2)cc1` (centres undefined), with 0.566% (inactive).
On to `COc1ccc(C(=O)Nc2nc(-c3ccc(OC)cc3)c(-c3ccc([N+](=O)[O-])cc3)s2)cc1`, for which the activity change (PNC), negative = inhibition is -23.3% (inactive).
For `Cc1ccccc1C1=NC(C(F)(F)F)(C(F)(F)F)c2c(n(-c3ccc(F)cc3)c(=O)[nH]c2=O)N1`, the activity change (PNC), negative = inhibition is -9.65% (inactive).
The figure for `O=C(NC(=S)NC1CCSC1=O)c1ccccc1F` (centres undefined) is 12.8% (inactive); for `COc1cccc(/C=N/NC(=O)c2cccc([N+](=O)[O-])c2)c1OS(=O)(=O)c1ccc(C)cc1` it is 20.7% (inactive).
`CC(=O)NC1=NN(C(C)=O)C(C)(CCS(=O)(=O)c2ccc(Cl)c(Cl)c2)S1` (centres undefined): the activity change (PNC), negative = inhibition is 72.1% (inactive).
For the compound `Cn1cc(C(=O)NCc2ccccc2F)cn1`, the activity change (PNC), negative = inhibition was -25.6% (inactive).
For `Cc1ccc(C2=NN(C(=O)CSc3nc(N)cc(N)n3)C(c3ccco3)C2)cc1` (centres undefined), the activity change (PNC), negative = inhibition is -113% (active).
